Assay results taken from PubChem BioAssay AID2284148 (EPA ToxCast).
Active and inactive are the calls of the source. How the source made its calls: active means hit-call score of the fitted dose curve at least 0.9, where 1 is the maximum; inactive means score below 0.9.

biological target: human Cholecystokinin Receptor CCK1 (CCKA) Agonism, CCKAR (gene 886) (UniProt P32238); test: ERF_TW_GPCR_hCCKAR: Eurofins (ERF) G Protein-Coupled Receptor (GPCR) Radioligand Binding LeadHunter Assay for human Cholecystokinin Receptor CCK1 (CCKA) Agonism
Sequence (P32238 whole entry, looked up): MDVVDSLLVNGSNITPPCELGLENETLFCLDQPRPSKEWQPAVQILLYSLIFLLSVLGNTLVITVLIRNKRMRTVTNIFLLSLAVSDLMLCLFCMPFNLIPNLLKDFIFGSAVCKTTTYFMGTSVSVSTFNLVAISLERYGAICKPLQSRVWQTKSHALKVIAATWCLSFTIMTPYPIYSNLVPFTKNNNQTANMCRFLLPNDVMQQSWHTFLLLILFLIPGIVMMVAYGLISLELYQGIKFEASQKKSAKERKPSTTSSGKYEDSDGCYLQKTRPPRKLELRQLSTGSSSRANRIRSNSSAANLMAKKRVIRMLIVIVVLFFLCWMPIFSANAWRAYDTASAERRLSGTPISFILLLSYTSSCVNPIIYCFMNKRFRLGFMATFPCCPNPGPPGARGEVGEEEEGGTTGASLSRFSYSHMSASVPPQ
Experimental: ERF_TW_GPCR_hCCKAR is a biochemical, single-readout assay that uses extracted gene-proteins in a cell-free assay. Measurements were taken 1 hour after chemical dosing in a 96-well plate. See CCK1 (CCKA) Human Cholecystokinin GPCR Binding (Antagonist Radioligand) Assay, Panlabs.ERF_TW_GPCR_hCCKAR is an assay component calculated from the ERF_TW_GPCR_hCCKAR assay. It is designed to measure radioligand binding using a type of binding reporter as detected by scintillation counting with radiometry technology.Data from the assay component ERF_TW_GPCR_hCCKAR was analyzed at the assay endpoint, ERF_TW_GPCR_hCCKAR, in the positive analysis fitting direction relative to DMSO as the negative control and baseline of activity. Using a type of binding reporter, loss-of-signal activity can be used to understand changes in binding as they relate to gene CCKAR. To generalize the intended target to other relatable targets, this assay endpoint is annotated to the gpcr intended target family, where the subfamily is cholecystokinin.
1321-N1 (human astrocytoma) stably transfected with a plasmid encoding the human recombinant CCK1 receptor are used to prepare membranes in modified HEPES buffer pH 7.4. A 5 ug aliquot of membrane is incubated with 0.11 nM [125I]CCK-8 for […] at 25C. […] Membranes are filtered and washed, the filters are then counted to determine [125I]CCK-8 specifically bound. […]

`CCCCC[C@H](O)CC(=O)CCc1ccc(O)c(OC)c1` was tested. Which outcome did it give?
The outcome was “inactive”.

With `O=C(/C=C/c1ccc(O)cc1)CC(=O)/C=C/c1ccc(O)cc1` as the molecule, how does the AC50 read?
Its AC50 is 1990 nM (active).
